Screening results from PubChem BioAssay.
Most compounds without a hit are left out; they make up all but 1.7% or so of the library.
TLR4-MyD88 BLA: TLR4-MyD88 interaction inhibition in cells; HeLa CL3-4 TLR4/MyD88 BLA complementation, FRET ratio; inhibition, % at 8.4 µM; actives 0.18% (n = 200,000); in the data active means inhibition above about 25%;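 further: 0% = vehicle and 100% = reference inhibitor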
ABCB6 inh 2: human ABCB6 transporter inhibition; Q9NP58; fluorescence ratio to DMSO, % at 10 µM; AID 602162; actives 0.19% (n = 360,000); K562-ABCB6 porphyrin accumulation, flow cytometry, 1 h; stronger effect = lower value;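 active means fluorescence ratio to DMSO below 75%, the collection mean minus 3 SD; inconclusive means too few cells collected in the well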;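 further: signal is porphyrin accumulated inside mitochondria; 100% equals median channel fluorescence of DMSO control wells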
TLR9-MyD88 block: blocks human TLR9 binding to MyD88 | Q9NR96+Q99836 | CHO BLA complementation TLR9-MyD88, CCF4 FRET ratio | inhibition, % at 4.98 µM | actives 0.21% (n = 340,000) | AID 504734;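 active means inhibition above the mean over all tested compounds plus 3 SD, cut at about 21% in these data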;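 further: 0% = DMSO only wells and 100% = clavulanate BLA inhibitor control wells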
Myeloid diff 2: myeloid differentiation induction; ER-HoxA9 myeloid progenitors, lysozyme-GFP differentiation, flow cytometry; calls only at 10 µM; actives 1% (n = 360,000); AID 624256;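 active means normalized GFP-positive differentiation at or above the plate's own cutoff, the solvent-only control mean plus 3 SD; inconclusive means no clear call, values can overlap the other calls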;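 further: cells exposed to compound for four days before flow analysis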
NOD2 RIPK2 PPI: NOD2-RIPK2 protein interaction inhibition | O43353 | AID 624267 | actives 0.38% (n = 360,000) | inhibition, % at 4.98 µM | CHO BLA complementation NOD2-RIPK2, CCF4 ratio; in the data active means inhibition above about 21%;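 further: 0% = vehicle only and 100% = reference blocker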
Target sequence (O43353 whole entry, looked up): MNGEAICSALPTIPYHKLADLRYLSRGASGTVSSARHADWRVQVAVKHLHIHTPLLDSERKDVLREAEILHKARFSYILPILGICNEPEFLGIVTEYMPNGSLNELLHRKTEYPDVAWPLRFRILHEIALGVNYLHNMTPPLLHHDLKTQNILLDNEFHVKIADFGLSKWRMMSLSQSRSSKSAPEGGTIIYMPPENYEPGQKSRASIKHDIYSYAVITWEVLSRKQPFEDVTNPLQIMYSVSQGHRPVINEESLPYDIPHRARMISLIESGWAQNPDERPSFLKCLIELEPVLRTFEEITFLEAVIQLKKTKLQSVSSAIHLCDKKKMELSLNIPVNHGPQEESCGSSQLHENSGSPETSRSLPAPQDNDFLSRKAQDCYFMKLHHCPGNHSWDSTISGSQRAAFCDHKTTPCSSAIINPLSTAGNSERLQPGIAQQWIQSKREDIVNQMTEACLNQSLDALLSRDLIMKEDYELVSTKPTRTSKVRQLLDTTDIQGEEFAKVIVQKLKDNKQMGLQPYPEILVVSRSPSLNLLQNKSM
* hit, by the source's call; i = inactive; ? = inconclusive; . = not tested or not shown; + = active, no number.

SMILES	TLR4-MyD88 BLA	ABCB6 inh 2	TLR9-MyD88 block	Myeloid diff 2	NOD2 RIPK2 PPI
COc1cccc(CC2(CO)CCCN(Cc3cn[nH]c3-c3ccccc3)C2)c1 (centres undefined)	-18.2	100.0	0.1	+	-5.8
C1CCN(C2CCN(c3nc4nonc4nc3N3CCSCC3)CC2)C1	-7.6	109.0	3.7	i	-6.7
Cc1ccc2c(C)c(C(=O)N3CCC(C(N)=O)(N4CCCCC4)CC3)oc2c1C	.	102.0	-6.7	i	7.8
O=C1c2ccccc2S(=O)(=O)N1CC(O)COc1ccc(Br)cc1 (centres undefined)	1.4	73.0*	-9.3	i	4.3
C/C(=C(/CCO)SSCC1CCCO1)N(C=O)Cc1cnc(C)nc1N (centres undefined)	.	103.0	-8.8	+	16.5
O=C(O)c1cccc(S(=O)(=O)Nc2ccccc2C(=O)NCCc2ccccc2)c1	.	100.0	-1.4	+	-0.4
Nc1ccc(CN2CCCCCC2)cc1	1.9	94.0	1.1	+	-8.6
CCOc1ccc(NS(=O)(=O)c2ccc3c(c2)CCN3C(C)=O)cc1	.	94.0	-18.0	+	-9.6
NCCCC[C@H](NC(=O)C1CCNCC1)c1nnc(CN)o1	-5.7	.	.	.	.
Cc1nc(Cc2nnc(SCC(=O)N3CCN(c4ccc(O)cc4)CC3)o2)cs1	.	97.0	-5.1	+	3.5
CCc1nc2c(OCc3ccc(C(=O)N(C)C)cc3)cccn2c1N(C)C(=O)Nc1ccccc1OC	.	96.0	.	i	-15.4
Cc1ccc(N)c(C(=O)CCCCC(=O)O)c1	1.6	102.0	0.1	+	0.1
COc1ccc(C)cc1Nc1nc(-c2c[nH]c3ccccc23)cs1	-9.7	126.0	6.7	+	-4.5
Cc1cc(NC(=O)CSc2c[nH]c3ccccc23)no1	.	102.0	-4.5	i	-13.7
CN(Cc1ccccc1)S(=O)(=O)c1ccc(Cl)c(C(=O)NCc2cccnc2)c1	.	97.0	-7.5	i	4.6
COc1ccc(CNC(=O)C[C@H]2C(=O)N(CCc3ccccc3)C[C@@H]2Cc2ccccc2)cc1	.	88.0	1.6	i	-1.4
CC1(C(=O)NS(=O)(=O)c2ccccc2Cl)CCN1C(=O)Cc1cc(F)ccc1F (centres undefined)	.	94.0	.	i	-7.4
COc1ccc(CNC(=O)N2CCN(c3cccc(Cl)c3)CC2)cc1OC	.	105.0	5.6	i	1.8
COc1ccc(C2=Nn3c(nnc3-c3ccccc3Cl)SC2)cc1OCC1CC1	.	102.0	-3.5	i	3.7
Cc1c(NS(=O)(=O)c2cc(NC(=O)CCN3CCCC(C)C3)ccc2Cl)c(=O)n(-c2ccccc2)n1C (centres undefined)	-18.0	102.0	7.9	i	0.0
CC(C)n1cnc2c(N(C)c3ccccc3)nc(N(CCN(C)C)Cc3ccccc3)nc21	.	106.0	4.7	+	4.7
COc1ccccc1-n1c(SC(C)C(=O)NCC2CCCO2)nc2cc(Cl)ccc2c1=O (centres undefined)	.	99.0	-7.1	i	0.9
O=C(CSc1ccc(Cl)cc1)Nn1cnnc1	-11.1	i	-1.5	+	0.4
CC1CCCN(Cc2csc(N)n2)C1 (centres undefined)	-11.2	97.0	-17.3	i	-4.2
COc1cc(OC)cc(C(=O)NCC2CCCN(Cc3cccc(C(C)=O)c3)C2)c1 (centres undefined)	.	100.0	-3.2	i	-3.3
SMILES	TLR4-MyD88 BLA	ABCB6 inh 2	TLR9-MyD88 block	Myeloid diff 2	NOD2 RIPK2 PPI
COc1ccc(C(C)(C)C)cc1NC(=O)COC(=O)c1ncc(Cl)c(Cl)c1Cl	6.0	99.0	-14.2	i	1.9
COc1cccc2sc(NNC(=O)C3=COCCO3)nc12	-5.4	103.0	4.7	+	5.2
CC1CC(C)C[N+](=C2C=C(N3CCCC3)CC(C)(C)C2)C1 (centres undefined)	-22.1	95.0	-18.8	+	-15.4
Cc1nn(C)cc1S(=O)(=O)NCc1ccc2c(c1)OCO2	.	99.0	-5.4	i	-2.1
COc1ccc([C@H]2CC(=O)C=C(c3cc(Br)ccc3OC)C2)cc1	.	97.0	6.8	+	-7.7
CCc1cc(=O)oc2cc(OCc3ccc(C(=O)O)o3)ccc12	.	132.0	3.9	+	-1.4
COc1ccc(OC)c(-c2nnc3n2N=C(c2ccc(OC)c(OCC4CC4)c2)CS3)c1	.	99.0	-5.2	+	-0.3
CCOC(=O)c1c(C)[nH]c(C)c1C(=O)COC(=O)/C=C/c1ccc(OC(F)F)cc1	-8.4	97.0	2.4	+	-1.8
